From the supplement of paper PMC6555819 come the findings set out here.

In this assay the test system is VDR:RXRa (NR concentration 270 nM, RXRa partner concentration 90 nM). Kind of assay: PBM binding z-score (relative to random genomic background probes); higher = stronger binding; sequences stand for … in GC…GCGATTGACAGCGTAGAATGAAGG
On the procedure:
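Protein-binding microarray (Agilent 4x180K custom design, double-stranded 60-nt probes: 5' GC cap, 34-nt variable region, 24-nt constant primer region; full probe sequence given). Purified or IVT nuclear receptor:RXRα heterodimers (3:1 NR:RXRα, mostly 270:90 nM) or homodimers were incubated for 1 h in PBS with 2% milk and no ligand, then detected with Alexa488 antibodies. Fluorescence from o1-orientation probes (~5 replicates averaged) was converted to z-scores against 500 random hg19 background probes. Variable regions are seed direct-repeat (DR0–DR5) sites, all their single-nucleotide variants and half-site ablations.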
ACTATTAGTTGAGACGAAGGCAACCGATAGGTTG yielded a PBM binding z-score of -0.504.

The sequence ATGTCTAGGTAAAGTTCAGTGAAAGATCGATAGA displayed a PBM binding z-score of 1.8.

For the sequence TCAAATAGGTAAATGCTAGGTGAAAGTCCGATCT, the PBM binding z-score was 0.866.

In the case of ATCGCAAGGTCGTGAGGTGAGTATACAGAAAGGC, the PBM binding z-score worked out at 2.33.

The sequence CGTCCTAGGTCAAAGGTCAGTGAAGAGATGACGG had a PBM binding z-score of 5.56.

ATCTCTAGGTAAAAATTCAGTGAATCCCGAGGAT returned a PBM binding z-score of -0.13.

Sequence CCTACTGGACCATTCAGAGGTCATTGATCATATG had a PBM binding z-score of 3.95.

The sequence CCGACTGGGGGAGAAAGGTTACCATACCATCCGG registered a PBM binding z-score of 1.42.

Consider CCTCGCAGGCCAATCTGGGTCACTCAAGGCTTGA, for which the PBM binding z-score was 0.596.

The sequence ATCGAAAGGTCGAAGGTTAGTATACCCACCCGAA registered a PBM binding z-score of 3.14.

In the case of TCATAGAGGTAAAGGTGAAAGTCGAACGATATGA, the PBM binding z-score was determined as 0.788.

The sequence ATCGAAAGGTCGTGAGTTGAGTATACAGAAAGGC registered a PBM binding z-score of 3.51.

Turning to AGAACGAGGGCAATGAGTAGATAGCACGGGTGGC, the PBM binding z-score worked out at 1.15.

For the sequence ATCTCTAGGTAACAAGTTTAGTGAAAGAGAGGAC, the PBM binding z-score is 0.823.

AGAACGAGGGCAACGAGTTGATAGCACGGGTGGC registered a PBM binding z-score of 5.16.

CCAGACAGGTGAGAAGGTAAATCAGCCTCGATTA came in with a PBM binding z-score of -0.13.

In turn, ACTATTAGTTGAGACGAGGGCAAACGATAGGTTG showed a PBM binding z-score of 0.775.

The sequence ACTCGGAGGACAAAGGACAGAGCTACGCCAGTGA yielded a PBM binding z-score of -0.523.

The sequence CCTACTGGGCCATTCAGAGGTGATTGATCATATG displayed a PBM binding z-score of -0.104.

For TAGCCTAGGTCATGCGGGGCAGTATAGTGTCGGC, the PBM binding z-score came to 4.22.

ACTAGCAGGCCAAGTTTGGGTCGCTCAAACAAAG had a PBM binding z-score of -0.328.

Regarding CCTACTGAGCCAAAAAGGTCATTGATGCCGATAA, the PBM binding z-score was determined as 4.58.

In the case of CCGTACGGGTCACGAGGTTATAGCACGACGAGCG, the PBM binding z-score came out at 5.23.

In turn, CGAACTAGGTCGGAACAGGACAGTGAAGGATGAT yielded a PBM binding z-score of -0.292.

In turn, TAGCCTAGGTCAGATCGGGCAAGTATACGCTATA yielded a PBM binding z-score of 0.761.

Sequence ATCGCTAGGTAACAAGTTCAGTGAAAGAGAGGAC showed a PBM binding z-score of 1.42.

As for TCTTGTAGATCAGCAGGTTAAGAACGCTGGCCAA, the PBM binding z-score is 0.123.

Take ACTATTAGTTGAGACGAGGGCATCCGATAGGTTG: the PBM binding z-score was 0.918.

Sequence TAAGACAGGTGAAGGTAACTCAGGTACGCAGTCG showed a PBM binding z-score of 0.46.

CCAGACAGGTGACAGGTAACTCAGTCTGGTACGC showed a PBM binding z-score of -0.206.

Regarding CAAACTAGGTCACGAAAGTTCAAAGTCGAATGAC, the PBM binding z-score is 7.01.

The sequence TGAATGAGGTTAAAGATCCGGGAACGTGGCGTCG had a PBM binding z-score of 1.03.

As for TCTTGTAGATCAGCAGGTTAAGGAAGCTGGCCAA, the PBM binding z-score was 0.37.

For the sequence TCTTGTAGGTCAAGCAGGTTAAGAAAGCCTGAGT, the PBM binding z-score was found to be 5.16.

In turn, ACTTACGGATCAACGAGGTTATAGCACGCGTATA returned a PBM binding z-score of 4.59.

Regarding TCTATTAGTCGAAGGGCAACCGACGAGTCCGTTT, the PBM binding z-score came to 0.789.

Sequence CCGACTGGGGCATAAAGTTACCATAAGCCAGCCC registered a PBM binding z-score of -0.432.

The sequence ACTCGTAGGACAAAGGTCAGAGCTACGCCAGTGA came in with a PBM binding z-score of 2.89.

TCATATAGGTAGACAGGTGAAAGTCCGTAAGTTA returned a PBM binding z-score of 0.905.

Regarding CCTAGTGGGCCATCAGGTCATTGATATCAACGTT, the PBM binding z-score stood at 1.61.
